According to PubChem BioAssay (NCI):
This is part of a sample that, as a whole, favours compounds with a hit. Of some 83,000 tested, about 20% had one in any assay.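 How to read the values: 0–100, growth inhibition (40 = 60% inhibited); 0, no net growth; -100 to 0, cell death (-40 = 40% of starting cells died; -100 = all dead).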 A number with no mark means an inactive call. Calls of active or inactive are those of the source. How the source made its calls: active means growth percent below 10; inactive means the rest.

tested on: OVCAR-8 ovarian; assay: NCI-60 one-dose screen, 48 h (100 = growth as untreated, 0 = no growth, -100 = all killed); conditions: 10 µM unless noted

Structure (SMILES)	growth
C=CN(C(=O)N1CCN(c2cc3c(cc2F)c(=O)c(C(=O)O)cn3C2CC2)CC1)c1nc(-c2ccccc2)cs1	91.3%
CNCCCNc1nc2ccccc2c2c(=O)c3cc(Cl)ccc3sc12	24.5%
CCOC(=O)C1=C(CCl)N(C)C(=O)NC1c1ccc2c(c1)OCO2 (configuration not stated)	44.9%
COc1ccc(C2[C@@H](Cl)C(=O)N2c2cc(OC)c(OC)c(OC)c2)cc1Cl (some centres not stated)	9.75% (active)
Cn1cc(-c2nonc2-c2c[nH]c3ccccc23)c2cc(Br)ccc21	45%
COc1cc2c3c(c4c5ccccc5[nH]c4c2c(OC)c1OC)C(=O)N(CCN1CCCCC1)C3=O	-35.5% (active)
COC(=O)/C(CCC=C(C)C)=C1\[C@@H](OC(C)=O)C[C@@]2(C)[C@H]1C/C(=N/O)[C@H]1[C@@]3(C)CC/C(=N\O)[C@@H](C)[C@@H]3CC[C@@]12C	90.4%
Cc1[nH]n(-c2cccc(Cl)c2)c(=O)c1/C=C1\C=c2ccccc2=CC1=O	22.3%
CCN(CC)CCn1c2ccc(OC)cc2c2sc3cc(O)ccc3c(=O)c21	30.7%
C=C1C(=O)O[C@H]2[C@H]1CC/C(COC(=O)NCc1ccc(Cn3c(=O)sn(-c4ccc(I)cc4)c3=O)cc1)=C\CC[C@@]1(C)O[C@@H]21	82.1%
CS(=O)(=O)Nc1cc(-c2ccc3ncnc(Nc4ccc5c(cnn5Cc5ccncc5)c4)c3c2)cnc1Cl	82.5%
COc1ccc2cc(C(=O)N3CCC([C@@H](C)C(=O)NCc4ccc5c(c4)OCO5)CC3)[nH]c2c1	16.3% [50 µM]
